Sampled rows, rich in hits. Any-hit rate of the full collection: about 4%.
D1 agonist = Allosteric Agonists of the Human D1 Dopamine Receptor: qHTS. HEK293 T-REx D1 cells, calcium flux, agonist mode. 1% of 360,000 active. D(1A) dopamine receptor (Homo sapiens), P21728. activation, % at 2 µM; note: 0% is about no effect
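Inducible HEK293 T-REx D1 cells, force-coupled to calcium signalling, were plated at 4000 cells/well with tetracycline and held overnight at 30 C. After no-wash calcium dye loading, compound-evoked calcium rise over 180 s flagged agonists.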
TRHR ag = qHTS for Small Molecule Agonists and Allosteric Enhancers of Human TRH Receptor: Primary Screen for Agonists; Thyrotropin-releasing hormone receptor (Homo sapiens), P34981; TRHR cells, calcium flux fluo-8, FDSS agonist mode; activation, % at 2 µM; 0.18% of 360,000 active; note: 0% is about no effect
Target sequence (P34981 whole entry, looked up): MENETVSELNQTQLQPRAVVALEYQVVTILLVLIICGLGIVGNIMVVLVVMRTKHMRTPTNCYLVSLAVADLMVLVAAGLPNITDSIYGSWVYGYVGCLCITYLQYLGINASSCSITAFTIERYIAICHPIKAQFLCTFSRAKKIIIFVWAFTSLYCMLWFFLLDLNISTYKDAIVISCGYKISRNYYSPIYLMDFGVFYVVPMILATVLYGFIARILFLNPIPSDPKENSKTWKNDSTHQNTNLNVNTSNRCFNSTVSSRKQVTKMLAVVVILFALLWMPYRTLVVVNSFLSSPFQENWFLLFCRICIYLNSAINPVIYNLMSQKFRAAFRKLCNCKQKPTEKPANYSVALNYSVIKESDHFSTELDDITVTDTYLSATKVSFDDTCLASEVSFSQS
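Read-out: compound-evoked intracellular calcium rise in TRHR cells, fluo-8 dye, kinetic FDSS fluorescence at 1 s/cycle following a 10-cycle baseline. Cells cultured overnight before dye loading (30 min–1.5 h, RT).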
D1 antagonist = Antagonist of Human D 1 Dopamine Receptor: qHTS | D(1A) dopamine receptor (Homo sapiens), P21728 | 3.2% of 360,000 active | activity change, negative = inhibition, % at 10 µM | HEK293 TREx D1 cells, calcium flux, dopamine EC80; active compounds read low | AID 504652, 2011; in the data active = activity change below about -30%; note: % is set by controls: 0 for no effect and ±100 for the full control effect
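Compound effects on dopamine-evoked calcium signalling were measured in tetracycline-induced HEK293 Trex D1 cells. Dopamine at EC80 followed a 180 s compound pre-read, and fluorescence was tracked kinetically for 180 s more.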
TRHR enhancer = qHTS for Small Molecule Agonists and Allosteric Enhancers of Human TRH Receptor: Primary Screen for Enhancers; Thyrotropin-releasing hormone receptor (Homo sapiens), P34981; TRHR cells, fluo-8 calcium fluorescence, EC20 TRH enhancement; enhancement, % at 2 µM; 0.66% of 360,000 active; in the data active = enhancement above about 30%; note: 0% is about no effect
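TRHR-expressing cells loaded with fluo-8 calcium dye were read kinetically (ex 480/em 530) during compound addition, then stimulated with an EC20 of TRH (10 nM final). Enhancement of the Gq-mediated intracellular calcium response was scored.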
D1 potentiator = Potentiators of Human D1 Dopamine Receptor: qHTS. 0.036% of 360,000 active. HEK293 TREx D1 cells, calcium flux, dopamine EC20 potentiation. potentiation, % at 10 µM; in the data active = potentiation above about 30%; note: 0% is about no effect
Glioma ERSR ind = qHTS for Inducers of the Endoplasmic Reticulum Stress Response (ERSR) in Human Glioma: qHTS | U87-MG GRP78 promoter luciferase reporter, 16 h | Potency, µM, for the others: at the top dose activation, usual class: activators | 0.02% of 420,000 active; active = well fitted activation curve with a large enough effect; note: potency is the fitted concentration of half-maximal effect; series mostly up to about 76 µM; % of control where 0% means no effect; nearly all actives have a fitted effect of over 35% in size
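Stably transfected U87-MG glioma cells carrying a GRP78-based luciferase sensor; 16 h compound incubation. Luminescence end-point read 10 min after Bright-Glo addition at room temperature.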
The depositor's hits bear a star; · = no result given. Cut-off read from the data, not from the text of the source, unless noted: active = activation above about 30%; inactive = the rest.

SMILES | D1 agonist | TRHR ag | D1 antagonist | TRHR enhancer | D1 potentiator | Glioma ERSR ind
Fc1ccccc1OCCn1c(=S)[nH]c2ccccc21 | 2 | 0 | 6 | 37* | 1 | 0%
Fc1ccc(-c2onc3ccc(C4OCCO4)cc23)cc1 | 0 | 0 | -56* | -1 | -1 | 1%
Cc1ccnc(NS(=O)(=O)c2ccc(NC(=O)c3ccccc3F)cc2)n1 | 0 | 0 | -3 | 1 | -14 | 0%
Cc1cc(NC(=O)CSc2nc3ccccc3n2CC(=O)N2CCC(C)CC2)no1 | -1 | 0 | -10 | 8 | 0 | -2%
Cc1nn(Cc2ccc(Cl)cc2)c(C)c1NC(=O)CSc1nc2c(c(C(F)(F)F)n1)CCc1ccccc1-2 | 1 | 1 | -3 | -5 | 12 | -3%
COc1ccc(Oc2ccccc2C#N)cc1 | 1 | 1 | 6 | 2 | 0 | -3%
CCc1ccc(C(=O)CCC(=O)Nc2ccc(OC)c(S(=O)(=O)N3CCCCC3)c2)cc1 | 7 | 0 | -41* | 0 | · | -1%
O=c1cc(O)sc2ccccc12 | 40* | 5 | -22 | 1 | -8 | 8%
COc1cc(/C=C2/SC(=S)N(CC3CCCO3)C2=O)ccc1O (configuration not stated) | 87* | 64* | -1 | 8 | 2 | 4%
O=C(COC(=O)C1C2CC3OC(=O)C1C3C2)Nc1ccc(F)cc1 (configuration not stated) | 0 | 0 | 3 | 1 | -5 | 2%
CN(C)c1ncc2nc(-c3ccc(F)cc3)c(=O)n(C[C@H]3CCCO3)c2n1 | · | · | · | · | · | -1%
Cn1c(CCNC(=O)c2ccc(F)cc2)nc2ccccc21 | 2 | -1 | -20 | -2 | 0 | -4%
CN(Cc1ccccc1Br)C(=O)CN1C(=O)NC2(CCCCCC2)C1=O | -1 | -1 | -76* | -22 | -5 | -1%
COc1ccc2oc(=O)c(-c3csc(/C(C#N)=C/c4ccc(F)cc4)n3)cc2c1 | -1 | 1 | -31* | 2 | 1 | -3%
CCCCCCCCCCCCCCCC[N+](C)(C)CC | 41* | 0 | -25 | -9 | -7 | -11%
COc1ccc(NC(=O)c2ccc(NC(=O)CSc3nc(N)cc(=O)[nH]3)cc2)cc1 | 2 | 0 | -45* | 4 | -2 | -4%
O=C(Cc1cccc(C(F)(F)F)c1)NCC(=O)Nc1cc(Cl)ccc1Cl | 3 | 0 | 7 | -2 | 32* | -5%
COc1ccc2cc(CCNS(=O)(=O)c3c(C)cc(C)cc3C)c(=O)[nH]c2c1 | 3 | 0 | -3 | 3 | 8 | -3%
COc1ccc(CCNC(=O)CCc2c(C)c3cc4c(C)coc4cc3oc2=O)cc1 | 22 | 0 | -51* | -2 | -1 | -1%
CCn1cc(C(=O)NCCCOC(C)C)c2cc(OC)c(OC)cc2c1=O | 1 | -1 | -16 | 11 | 16 | -4%
COC(=O)NC1CSCC1OC(=O)c1ccc(Br)cc1 (configuration not stated) | -1 | 0 | -23 | -8 | -6 | -3%
COc1ccc(CCNS(=O)(=O)c2ccc(N3CCCC3=O)cc2)cc1 | · | · | · | · | · | -4%
CC12CCC(C(=O)NCc3ccccc3Cl)(OC1=O)C2(C)C (configuration not stated) | 0 | 0 | 3 | -8 | 7 | -2%
COc1ccc(/C=C/C(=O)c2ccccc2)cc1COc1ccc(F)cc1 | 17 | 4 | -33* | -5 | -6 | 9%
Cn1nc(C(=O)NCc2ccccc2Cl)c2c1-c1ccccc1SC2 | 0 | 0 | -33* | 6 | -1 | -4%
SMILES | D1 agonist | TRHR ag | D1 antagonist | TRHR enhancer | D1 potentiator | Glioma ERSR ind
CCOC(=O)c1sc(-c2ccccc2)nc1C | 2 | 0 | 6 | 0 | 4 | 7%
CC(=O)C1=CCC(c2ccc(C(C)C)cc2)N(S(=O)(=O)c2ccc(C)cc2)C1 (configuration not stated) | · | · | · | · | · | -3%
CC1(C)CC(NC(=O)c2ccc3c(c2)OCO3)CC(C)(C)N1 | 4 | 0 | -3 | 9 | 4 | -5%
COc1ccc2c(C)cc(C)nc2n1 | 0 | 1 | -33* | 3 | 0 | -4%
Nc1ccc(C=O)cc1 | · | · | · | · | · | -1%
Cn1c(=O)oc2cc(S(=O)(=O)N3CCC(C(=O)Nc4ccc(F)c(Cl)c4)CC3)ccc21 | 4 | 0 | -52* | 1 | -5 | -2%
CN1C(=O)C2CN(CCc3ccccc3)CNC2N(C)C1=O (configuration not stated) | 3 | 0 | -35* | -3 | -12 | 2%
COC(=O)CCn1nc(-c2ccc(C)cc2)c2ccccc2c1=O | 1 | -1 | -21 | -7 | -6 | -3%
Cc1nnc(SCC(=O)N2N=C(c3ccc(Cl)cc3)CC2c2ccco2)[nH]c1=O (configuration not stated) | 8 | 1 | 10 | -2 | -3 | -4%
O=C(O)CCC(NC(=O)c1ccc(Cl)cc1)C(=O)O (configuration not stated) | 1 | 0 | -32* | 0 | -4 | 0%
CC(C)CN1C(=O)/C(=C/c2c(N3CCc4ccccc4C3)nc3ccccn3c2=O)SC1=S | 11 | 6 | -2 | -2 | -6 | ·
CC1(C)C(=O)N(CCN2CCC(C(=O)c3ccc(F)cc3)CC2)c2ccccc21 | 7 | -1 | -62* | 7 | -7 | -2%
CC(=NNC(=S)N1CCCCC1)c1ccccn1 | · | · | · | · | · | -3%
COc1ccc(-c2cc(C(=O)NCCc3ccc(Cl)cc3)[nH]n2)cc1 | 0 | 0 | 1 | 2 | -1 | -3%
COc1ccc(OC)c(NC(=O)c2sc3nc(Cc4ccccc4)cc(C(F)(F)F)c3c2N)c1 | 3 | 1 | 0 | -5 | -8 | -5%
